# In PubChem BioAssay (NCATS):
# Where “and” joins values, the source holds several entries; their conditions need not be identical. Identical values can stand only once. Results filed as inconclusive are left out. Calls of active or inactive are those of the source. Calls follow the shape of the dose curve; as a rule, active = well fitted curve in the direction sought with a large enough effect; inconclusive = small, poorly fitted or top-dose-only effect, or another doubt; inactive = no such curve, though single readings can be large; an effect the other way counts as inactive or inconclusive.
# Columns and labels:
# [1] = NS1 protein of Zika virus - qHTS assay to identify small molecule inhibitors in human HEK 293 cells (AID 1347053); also: series mostly up to about 46 µM; nearly all actives have a fitted effect of over 55% in size
# Outline: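 Compound-treated (1 h pre-infection) HEK 293 cells infected with ZIKV MR766, MOI = 0.5; after 24 h at 37 C, NS1 read by TR-FRET; data normalized to uninfected and infected controls.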
# [2] = qHTS of pediatric cancer cell lines to identify multiple opportunities for drug repurposing: Primary screen for TC32 cells (AID 1347089); also: nearly all actives have a fitted effect of over 60% in size; also: potency is read from the fitted curve at half-maximal effect
# Outline: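 Luminescent ATP read-out (CellTiter-Glo) of metabolically active TC32 cells after 48 h exposure. Concentration-response curves came from 11-point (MIPE, 0.78 nM–46 µM) or 8-point (NPC, 0.59 nM–46 µM) primary titrations; follow-up used 11 points.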
# [3] = qHTS of pediatric cancer cell lines to identify multiple opportunities for drug repurposing: Primary screen for SJ-GBM2 cells (AID 1347091); also: potency is read from the fitted curve at half-maximal effect
# Outline: (§1)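 Viability measured as metabolically active cells via CellTiter-Glo luminescence following 48 hours of compound exposure, 11-point dilutions in confirmatory testing. 500-1,000 cells/well plated 5 hours before dosing; controls were DMSO and 2.3 µM bortezomib.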
# [4] = qHTS of pediatric cancer cell lines to identify multiple opportunities for drug repurposing: Primary screen for NB-EBc1 cells (AID 1347095); also: potency is read from the fitted curve at half-maximal effect
# Outline: (§2)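 Primary screen of approved and investigational compounds on cells in growth media at 37 degrees C, 5% CO2. MIPE set at 11-point and NPC set at 8-point dilutions; viability scored by ATP-based luminescence at 48 hours.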
# [5] = qHTS of pediatric cancer cell lines to identify multiple opportunities for drug repurposing: Primary screen for DAOY cells (AID 1347090); also: nearly all actives have a fitted effect of over 55% in size; also: potency is read from the fitted curve at half-maximal effect
# Outline: as §1
# [6] = qHTS of pediatric cancer cell lines to identify multiple opportunities for drug repurposing: Primary screen for A673 cells (AID 1347092); also: nearly all actives have a fitted effect of over 45% in size; also: potency is read from the fitted curve at half-maximal effect
# Outline: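 Cell viability of A673 measured by CellTiter-Glo ATP luminescence after 48 hours compound exposure. Dilution series spanned 0.78 nM to 46 µM (MIPE, 11-point) or 0.59 nM to 46 µM (NPC, 8-point); bortezomib 2.3 uM positive control.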
# [7] = qHTS of pediatric cancer cell lines to identify multiple opportunities for drug repurposing: Primary screen for SK-N-MC cells (AID 1347093); also: potency is read from the fitted curve at half-maximal effect
# Outline: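 Metabolically active cells were quantified by ATP-dependent luminescence (CellTiter-Glo, 15 min at room temperature) following 48 h treatment. Cells had been plated at 500-1,000 per well and settled for 5 h beforehand.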
# [8] = qHTS of pediatric cancer cell lines to identify multiple opportunities for drug repurposing: Primary screen for Saos-2 cells (AID 1347097); also: potency is read from the fitted curve at half-maximal effect; nearly all actives have a fitted effect of over 40% in size
# Outline: as §2
# [9] = qHTS of pediatric cancer cell lines to identify multiple opportunities for drug repurposing: Primary screen for U-2 OS cells (AID 1347096); also: nearly all actives have a fitted effect of over 50% in size
# Outline: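 Viability after 48 h compound treatment at 37C, 500-1,000 cells/well, read as ATP luminescence with CellTiter-Glo. Primary screens used 11-point (MIPE, 0.78 nM-46 µM) or 8-point (NPC, 0.59 nM-46 µM) final concentrations; follow-up screens used 11-point dilutions.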
# [10] = qHTS of pediatric cancer cell lines to identify multiple opportunities for drug repurposing: Primary screen for BT-37 cells (AID 1347094); also: potency is read from the fitted curve at half-maximal effect
# Outline: as §2
# [11] = qHTS of pediatric cancer cell lines to identify multiple opportunities for drug repurposing: Primary screen for SK-N-SH cells (AID 1347098); also: nearly all actives have a fitted effect of over 65% in size; also: potency is read from the fitted curve at half-maximal effect
# Outline: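 Cells (500-1,000/well) rested 5 h, then received compounds for 48 h; metabolically active cells were measured by CellTiter-Glo luminescence. Final concentrations spanned up to 46 µM (MIPE, 11-point) or 0.59 nM-46 µM (NPC, 8-point) in primary screens, 11-point in follow-ups.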
# [12] = qHTS of pediatric cancer cell lines to identify multiple opportunities for drug repurposing: Primary screen for NB1643 cells (AID 1347099); also: potency is read from the fitted curve at half-maximal effect; nearly all actives have a fitted effect of over 50% in size
# Outline: as §2
smiles,measurement,setting,value
CCOc1cc(C(=O)Nc2ccc(Cl)c(-c3nc4ccccc4[nH]3)c2)cc(OCC)c1OCC,Potency,[1],inactive
same,Potency,[2],inactive
same,Potency,[3],inactive
same,Potency,[4],inactive
COc1ccc2c3n(c(=NC(=O)c4cccnc4)nc2c1OC)CCN3,Potency,[5],1.87 µM (active)
same,Potency,[3],18.7 µM (active)
same,Potency,[6],0.743 µM (active)
same,Potency,[7],0.372 µM (active)
same,Potency,[4],18.7 µM (active)
same,Potency,[8],1.18 µM (active)
O=c1ncn2nc(Sc3ccc(F)cc3F)ccc2c1-c1c(Cl)cccc1Cl,Potency,[1],inactive
same,Potency,[2],inactive
same,Potency,[4],inactive
CN[C@@H](C)C(=O)N[C@H]1CCCC[C@H]2CC[C@@H](C(=O)N[C@@H](c3ccccc3)c3cn(CCCCc4ccc(CCCCn5cc([C@@H](NC(=O)[C@@H]6CC[C@@H]7CCCC[C@H](NC(=O)[C@H](C)NC)C(=O)N76)c6ccccc6)nn5)cc4)nn3)N2C1=O,Potency,[2],inactive
same,Potency,[3],inactive
same,Potency,[7],6.62 µM (active)
same,Potency,[9],inactive
Cc1cc(Nc2nc(N[C@@H](C)c3ncc(F)cn3)ncc2Cl)n[nH]1,Potency,[5],2.96 µM (active)
same,Potency,[3],23.5 µM (active)
same,Potency,[6],1.18 µM (active)
same,Potency,[7],3.72 µM (active)
same,Potency,[10],15.3 µM (active)
same,Potency,[4],18.7 µM (active)
same,Potency,[8],26.4 µM (active)
same,Potency,[11],15.2 µM (active)
same,Potency,[12],1.32 µM (active)
Cc1cc(-c2ccc(CC(=O)Nc3ccc(-c4cccnc4)cc3)cc2)ccn1,Potency,[2],inactive
same,Potency,[6],23.5 µM (active)
same,Potency,[7],9.35 µM (active)
same,Potency,[10],inactive
O=S(=O)(N=Cc1c(O)ccc2ccccc12)c1cccs1,Potency,[1],inactive
same,Potency,[2],inactive
same,Potency,[7],9.35 µM (active)
same,Potency,[10],inactive
same,Potency,[9],inactive
same,Potency,[8],18.7 µM (active)
CN(C)C(=O)c1ccc(S(=O)(=O)c2ccc(NC(=O)[C@@](C)(O)C(F)(F)F)c(Cl)c2)cc1,Potency,[2],inactive
same,Potency,[5],18.7 µM (active)
same,Potency,[3],inactive
same,Potency,[6],18.7 µM (active)
same,Potency,[7],16.6 µM (active)
same,Potency,[4],inactive
same,Potency,[9],inactive
same,Potency,[11],inactive
CN(C)c1ccc(Nc2nc(N)n(C(=O)c3c(F)cccc3F)n2)cc1,Potency,[1],inactive
same,Potency,[6],2.35 µM (active)
same,Potency,[7],0.469 µM (active)
same,Potency,[8],16.6 µM (active)
same,Potency,[11],3.83 µM (active)
same,Potency,[12],11.8 µM (active)
Cc1ccccc1C(C(=O)NC1CCCC1)N(C(=O)Cn1cnc2ccccc21)c1cccc(F)c1 (stereo not drawn),Potency,[2],inactive
same,Potency,[5],inactive
same,Potency,[3],inactive
same,Potency,[6],inactive
same,Potency,[4],inactive
same,Potency,[9],inactive
same,Potency,[11],inactive
COc1ccc(COc2cc3oc(=O)c4cc(C(C)O)ccc4c3cc2OC)cc1 (stereo not drawn),Potency,[1],inactive
same,Potency,[2],inactive
same,Potency,[3],10.5 µM (active)
same,Potency,[4],10.5 µM (active)
same,Potency,[9],inactive
same,Potency,[8],14.8 µM (active)
COc1ccccc1[C@H](c1cccc2ccccc12)[C@@](C)(C#N)C(=O)N1CCC(c2cccc(C(F)(F)F)c2)CC1,Potency,[1],inactive
same,Potency,[7],1.18 µM (active)
same,Potency,[10],17.2 µM (active)
same,Potency,[4],6.62 µM (active)
COc1cc(Nc2ncc3c(n2)-c2ccc(Cl)cc2C(c2c(F)cccc2OC)=NC3)ccc1C(=O)O,Potency,[2],0.186 µM (active)
same,Potency,[6],inactive
same,Potency,[7],0.0743 µM (active)
same,Potency,[10],inactive
same,Potency,[4],0.0332 µM (active)
same,Potency,[8],4.69 µM (active)
same,Potency,[11],8.57 µM (active)
CC1(C)Cc2c(-c3ccccc3)c(-c3ccc(Cl)cc3)c(CC(=O)O)n2C1,Potency,[2],inactive
same,Potency,[7],26.4 µM (active)
same,Potency,[9],inactive
same,Potency,[8],33.2 µM (active)
CNC(=O)c1ccc(C)c(-n2c(C)cc(OCc3ccc(F)cc3F)c(Br)c2=O)c1,Potency,[2],inactive
same,Potency,[5],inactive
same,Potency,[10],inactive
same,Potency,[9],inactive
COc1ccc(-c2ccc3c(N4CCOC[C@H]4C)nc(N4CCOC[C@H]4C)nc3n2)cc1CO,Potency,[2],0.165 µM (active)
same,Potency,[3],0.0083 µM (active)
same,Potency,[6],0.0235 µM (active)
same,Potency,[7],0.0047 µM (active)
same,Potency,[10],0.0544 µM (active)
same,Potency,[4],0.0332 µM (active)
same,Potency,[8],0.469 µM (active)
O=C(Nc1cccnc1)N1CCC(Cc2cccc(Oc3ccc(C(F)(F)F)cn3)c2)CC1,Potency,[2],inactive
same,Potency,[5],14.8 µM (active)
same,Potency,[3],18.7 µM (active)
same,Potency,[6],11.8 µM (active)
same,Potency,[9],inactive
C#Cc1cccc(Nc2ncnc3cc(OCCOC)c(OCCOC)cc23)c1,Potency,[1],inactive
same,Potency,[7],1.05 µM (active) and 7.5 µM (active)
same,Potency,[10],19.3 µM (active) and 11 µM (active)
same,Potency,[9],inactive
same,Potency,[8],16.6 µM (active)
same,Potency,[12],5.9 µM (active)
COc1ccc(-c2c(-c3ccc(O)cc3O)n[nH]c2C)cc1,Potency,[2],inactive
same,Potency,[4],38.2 µM (active)
same,Potency,[9],inactive
S=C(NCc1ccc2c(c1)OCO2)N1CCN(c2ncnc3c2oc2ccccc23)CC1,Potency,[2],inactive
same,Potency,[5],2.15 µM (active)
same,Potency,[6],1.71 µM (active)
same,Potency,[7],4.29 µM (active)
same,Potency,[11],inactive
